D3 ag: agonists of human D3 dopamine receptor | P35462 | max activation, % | D3R DiscoveRx beta-arrestin cells, luminescence, 90 min | hit rate 0.58% among 410,000; in the data active = max activation above about 30%; also: 0% is about no effect
Target sequence (P35462 whole entry, looked up): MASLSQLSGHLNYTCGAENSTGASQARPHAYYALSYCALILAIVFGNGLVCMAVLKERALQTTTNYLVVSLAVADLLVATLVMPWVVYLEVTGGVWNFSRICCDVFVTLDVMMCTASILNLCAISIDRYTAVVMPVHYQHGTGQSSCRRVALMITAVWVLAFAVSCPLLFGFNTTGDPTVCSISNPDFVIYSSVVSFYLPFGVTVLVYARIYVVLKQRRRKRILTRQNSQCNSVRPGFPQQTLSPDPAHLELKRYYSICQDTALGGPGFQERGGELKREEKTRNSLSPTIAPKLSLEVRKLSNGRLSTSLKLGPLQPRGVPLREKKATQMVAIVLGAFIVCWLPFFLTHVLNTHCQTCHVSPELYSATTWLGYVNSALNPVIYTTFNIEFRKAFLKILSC
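Agonist mode: compounds and dopamine controls were applied to plated cells for 90 min at 37 degrees C after an overnight attachment at 1500 cells/well. Luminescent read-out followed 30 - 60 minutes at room temperature with DiscoveRx detection reagent.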
a7 integrin act: integrin-mediated muscular dystrophy alleviation activation; hit rate 0.064% among 350,000; AID 624291; alpha7betagal myoblasts, beta-gal FDG fluorescence, 48 h; Potency, µM (highest dose often 38.3 µM), inactives show at the highest dose activation, actives largely listed as activators; active = well fitted activation curve with a large enough effect; inconclusive = small, poorly fitted or top-dose-only effect; inactive = no such curve, though single readings can be large or run the other way;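 also: potency is read from the fitted curve at half-maximal effect; 100% = response of the positive control SU9516; nearly all actives have a fitted effect of over 60% in size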
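Alpha7betagal+/- myoblasts (passage 13) were plated 16-24 hr, then exposed to compounds (1:260 dilution of DMSO stock) for 48 hours at 37C. After MPER lysis, β-galactosidase reporter activity was read as FDG fluorescence (ex 480/em 540) after 30 minutes.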
DRD3 antagonist: antagonists of human D3 dopamine receptor | P35462 | D3R cells, DiscoveRx beta-arrestin luminescence, antagonist mode; active compounds read low | max response, negative = inhibition, % | hit rate 2.5% among 360,000 | AID 652054; in the data active = max response below about -50%; inconclusive = no clear call, values can overlap the other calls; also: % is scaled to controls: 0 for no effect and ±100 for the full control effect
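Cells plated overnight at 1500 cells/well, then exposed to library compounds with dopamine controls for 90 minutes at 37 degrees C. DiscoveRx reagent added for 30–60 minutes at room temperature; luminescence read, quantitative HTS format.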
The depositor's hits bear a star; i = inactive; ? = inconclusive; . = no result given. An excerpt weighted towards active compounds, which were near 2.9% of everything screened.

SMILES | D3 ag | a7 integrin act | DRD3 antagonist
Cc1ccc(Oc2cc([N+](=O)[O-])cc3c2C(=O)Nc2ccccc2O3)cc1 | 49* | 0% | -12
Cc1cccc(-c2nnc(-c3cccc(NC(=O)Cc4cccs4)c3)o2)c1 | 31* | -20% | 34
CC(C)(CNS(=O)(=O)c1ccc(Br)s1)N1CCOCC1 | -4 | 1% | 7
CC(=NNc1ccccc1)C(C)=NNc1ccccc1 | 4 | 0% | 9
CCOC(=O)C1=C(C)OC(N)=C(C#N)C1c1ccc(O)c(OC)c1 (centres undefined) | -6 | 15% | -62*
Cc1cc(-c2c(C)[nH]n(-c3ccc(Cl)cc3)c2=O)n[nH]1 | -11 | -1% | -60*
Cc1cc(C)cc(NC(=O)[C@H](NC(=O)[C@@H]2Cc3ccccc3CN2)c2ccccc2)c1 | -25 | -35% | -108*
OCCN1CCN(c2ncnc3nc[nH]c23)CC1 | -2 | 0% | 13
Cc1ccccc1NC(=O)/C=C/c1ccc([N+](=O)[O-])s1 | -9 | -53% | -51*
Cc1ccc2c(c1)N(S(=O)(=O)c1ccc3c(c1)NC(=O)CC(=O)N3)CCO2 | -4 | -26% | -22
COc1ccc(CN2CCN(Cc3c[nH]c4ccccc34)CC2)cc1OC | -5 | -17% | -52*
COc1ccc(N2C(=O)NC(NC(=O)c3ccncc3)(C(F)(F)F)C2=O)cc1 (centres undefined) | -3 | -2% | -9
C[C@@H](C(=O)Nc1ccc2ccccc2c1)[C@H]1C[C@]1(C)[C@H](NC(=O)c1cnccn1)c1ccccc1 | 4 | 2% | 4
COCCCn1c(C(=O)NCCN2CCOCC2)cc2c(=O)n3cccc(C)c3nc21 | 2 | 15% | -54*
COc1ccccc1N1CCN(C2CCCN(S(=O)(=O)c3ccc(C)cc3)C2)CC1 (centres undefined) | -25 | -18% | -80*
CCCC(=O)c1c[nH]c(C(=O)NCc2cccnc2)c1 | -12 | -28% | -88*
COc1ccccc1CNS(=O)(=O)c1cc(C(=O)N(C)Cc2cccnc2)c(Cl)cc1Cl | 3 | -5% | -29
COc1ccc(NS(=O)(=O)c2ccc3c(c2)CCO3)cc1 | -2 | 11% | 4
COc1cc(OC)nc(C(NC(=O)C2CCN(Cc3ccc(Oc4ccccc4)cc3)CC2)c2ccc(F)cc2)n1 (centres undefined) | -18 | . | -27
CCC(=O)N(C)C[C@H]1Oc2ncc(C#Cc3ccncc3)cc2C(=O)N([C@@H](C)CO)C[C@@H]1C | 3 | -1% | 14
Cc1cccc(C(C)C)c1NC(=O)c1ccc(COc2ccc3c(C)cc(=O)oc3c2)cc1 | 4 | -17% | 12
Cc1cccc(NC(=S)NN(Cc2ccccc2)c2ccccc2)c1C | 1 | 20% | -27
CCCCNC(=S)N(C)/N=C/c1ccccc1F | 3 | -20% | 13
COc1cccc(OC)c1OCCNC(C)(C)C | 9 | 14% | 5
COc1ccccc1N1CCN(C(=O)C2CCN(C(=O)c3ccccc3Cl)CC2)CC1 | 11 | 0% | 0
SMILES | D3 ag | a7 integrin act | DRD3 antagonist
COc1ccc(/C=C(/NC(=O)c2ccccc2)C(=O)NCC2CCCO2)cc1 (centres undefined) | 6 | 4% | 7
COCCOC(=O)C1=C(C)NC(=O)NC1c1c(Cl)nc2ccccn2c1=O (centres undefined) | 0 | 9% | 2
COc1cccc(C(=O)OCC(=O)Nc2ccccc2N2CCOCC2)c1 | -3 | -15% | 12
CN1CCCN(C(=O)c2cc3c(s2)CCCC3)CC1 | -21 | ? | -56*
CCOc1cc(C)ccc1OCc1nnc(SCC(=O)c2cccc([N+](=O)[O-])c2)n1C | -8 | -23% | -13
O=C(C1CC(c2ccccc2O)=NO1)N1CCc2ccccc2C1 (centres undefined) | -2 | 5% | -95*
COCCn1c(=N)c(S(=O)(=O)c2ccc(Br)cc2)cc2c(=O)n3ccccc3nc21 | 2 | 4.5µM* | 28
C=C(CCC(=O)c1ccccc1)C(=O)c1ccccc1 | -14 | -49% | -54*
O=C(Cn1c(SCC(=O)N2CCc3ccccc3C2)nc2ccccc21)NC1CCCC1 | -2 | -15% | -19
Cc1cc(C)n2nc(SCC(=O)Nc3cccc(C(F)(F)F)c3)nc2n1 | -5 | . | .
C=CCOc1c(Cl)cc(CNn2cn[nH]c2=S)cc1OC | -1 | 0% | -1
CC1(c2cccc(Br)c2)NC(=O)N(CC(=O)c2ccc3c(c2)OCCO3)C1=O (centres undefined) | 1 | 0% | 12
CCOc1ccc(OCC)c(NC(=O)c2cnn(-c3ccc(F)cc3)c2C2CCN(C(=O)OC(C)(C)C)CC2)c1 | 4 | . | .
CCOC(=O)c1c(C)[nH]c(C(=O)OCc2ccccc2)c1C | 8 | 10% | 17
COc1ccc(-c2ccc(=O)n(Cc3cccc(Cl)c3)n2)cc1 | 0 | 0% | 2
O=c1oc(Cl)c(Cl)c2ccccc12 | -36 | . | -74*
COc1cccc(NC(=O)C(C)(C)C)c1 | 1 | 16% | -23
CCOC(=O)C1CCN(CCC(=O)Nc2ccc(Br)cc2)CC1 | -13 | -16% | 4
CCCOc1ccc(C(=O)NNC(=S)NC(=O)c2cc(-c3ccc(Cl)cc3)nc3ccccc23)cc1 | -9 | 1% | -50*
Cc1c(C(=O)OC(C)C(C)C[N+](C)(C)C)oc2ccccc12 (centres undefined) | -2 | -9% | 18
Cc1ccc(C(=O)NCC(=O)OCc2cc(=O)n3ccsc3n2)cc1 | 8 | . | .
COC(=O)CCCn1c(-c2ccc(C)cc2)c(C)n2c3c(=O)n(C)c(=O)n(C)c3nc12 | 2 | . | .
O=C1C(Cl)=C(N2CCOCC2)C(=O)N1CCc1ccccc1 | 2 | -22% | -28
O=C(CCNS(=O)(=O)c1c(Cl)cccc1Cl)N1CCCC1 | 4 | -2% | -17
CCOC(=O)c1ccccc1NC(=O)N(Cc1ccc(CC)cc1)Cc1cn[nH]c1-c1ccc(OC)cc1 | 29 | . | .
SMILES | D3 ag | a7 integrin act | DRD3 antagonist
CCOC1=C2[C@H](c3ccccc3)N(S(=O)(=O)c3ccc(C)cc3)C(C(C)(C)C)[C@H]2n2c(=O)n(-c3ccccc3)c(=O)n2C1 (some centres undefined) | 6 | . | 0
N#Cc1c2ccc(O)cc2n2ccccc12 | 43* | i | 66
Cc1noc(C)c1C(=O)N(C)C[C@@H]1OCc2ccccc2-c2c(n(C)c3ccccc23)C(=O)N([C@H](C)CO)C[C@H]1C | -6 | -7% | -17
CC(C)Oc1ccc(CN2CCC2(C)C(=O)Nc2cccc3cccnc23)cc1 (centres undefined) | -22 | . | -92*
Cc1ccc(C)c2nc3sc(C(=O)N4CCCc5ccccc54)c(N)c3cc12 | -19 | -9% | -54*
COC(=O)CNC(=O)Cn1cnc2sc(C)c(S(=O)(=O)N3CCN(c4ccccc4OC)CC3)c2c1=O | 20 | 0% | 11
Cc1ccc(OCC(=O)NCC(c2ccc(Cl)cc2)N2CCOCC2)cc1C (centres undefined) | 4 | . | .
Cc1c(C(=O)N2CCCCC2)c(S(=O)(=O)NCc2ccc(F)cc2)c(C)n1C | -10 | ? | -9
Cc1cccnc1C(NC(=O)C1CCN(CCOc2ccc(F)cc2)CC1)c1ccc(Cl)cc1 (centres undefined) | -22 | . | 0

Assay outcomes (PubChem BioAssay)
